Results filed as inconclusive are left out. Entries that show only a call come without a potency. Values without a mark were called inactive. The source made the active and inactive calls. Calls come from the whole dose curve.
Potency is the fitted concentration of half-maximal effect.

The assay in a line: qHTS assay to identify small molecule agonists of the AP-1 signaling pathway - cell viability counter screen (AID 1159525). Note: nearly all actives have a fitted effect of over 55% in size. The conditions noted are these: ME-180 (cervical carcinoma) AP-1-bla cells viability, ATP luminescence, 5 h; series mostly up to 76.8 µM. The source says: National Center for Advancing Translational Sciences [NCATS]
NIH Chemical Genomics Center [NCGC]
U.S. Environmental Protection Agency [EPA]
National Institutes of Environmental Health Sciences [NIEHS]
National Toxicology Program [NTP]
U.S. Food and Drug Administration [FDA]
Activator protein-1 (AP-1), a transcription factor, plays an important role in tumor genesis by regulating genes involved in cell proliferation, differentiation, apoptosis, and angiogenesis. AP-1 activity is induced by a complex network of signaling pathways that involves extracellular signals, such as growth factors. The AP-1 protein complex formed from c-Fos and c-Jun binding to the AP-1 response element results in transcriptional activation of genes containing such elements within their promoter.
Low molecular weight molecules have been discovered and developed to modulate various components of these signaling pathways, for example, MAP kinase inhibitors. However, many points of pathway modulation remain untested due to the lack of chemical probes making this signaling locus of general interest.
Using a beta-lactamase reporter-gene under control of the AP-1 response element, a cell-based assay [CellSensor(TM) AP-1-bla ME-180 developed by Invitrogen Corp.] was used to measure EGF-induced signaling. The Tox21 10K library compounds were measured for their ability to positively modulate the action of EC50 EGF on reporter gene activity. Compounds were screened in a 15-pt titration series in 1536-well format. The cytotoxicity of the Tox21 compound library against this cell line was tested in parallel by measuring the intra cellular ATP content in the same wells.
Tox21 Assay Protocol Summary:
2500 cells/5uL in Opti-MEM medium containing 0.5% dialyzed FBS, 0.1 mM NEAA, 1 mM sodium pyruvate and 10 mM HEPES was dispensed into 1536-well black wall/clear bottom plates using a Multidrop dispenser and cells were cultured at 37 degrees Celsius overnight. Next day 23 nL of compounds dissolved in DMSO, positive controls or DMSO were delivered to each well using a pin tool. The plates were incubated at 37 degrees Celsius for 5 hours. 1 uL of LiveBLAzerTM B/G FRET substrate (Solution A+B+C+D) was added to each well using a Flying Reagent Dispenser. After incubated at room temperature for 2.5 hours the plates were measured on an EnVision plate reader at Excitation 405nm, Emission1=460nm and Emission 2=530nm. The %Activity was determined from the ratio of 460nm/530nm.
After the plates were read for Beta-Lactamase assay on Envision; 3 ul Cell Titer Glo (Promega) was added to measure the cytotoxicity and the plates were then incubated at RT in dark for 30 min. The luminescence was read on ViewLux (Perkin Elmer, Shelton, CT) using 6 sec exposure. ViewLux data was expressed as relative luminescence units.
For primary data analysis, raw plate reads for each titration point were first normalized relative to […] EGF control (100%) and DMSO only wells (basal, 0%).
For primary data analysis for viability assay, raw plate reads for each titration point were first normalized Tetra n-octyl ammonium bromide control (-100%) and DMSO (control, 100%).
For `CCCCCCCCc1ccc(Nc2ccc(CCCCCCCC)cc2)cc1`, the Potency entry is “inactive”.
Take `CCSCC`: the Potency result is “inactive”.
On the same count and under the same terms, as for `CN1CCN(CCCN2c3ccccc3Sc3ccc(C(F)(F)F)cc32)CC1`, the entry is “inactive”; as for `CCc1cccc(C)c1N(C(=O)CS(=O)(=O)O)C(C)COC` (stereo not given), “inactive”; as for `CC(C)=NNC(N)=S`, “inactive”.
With `CCC1(C)C(=O)N(Cl)C(=O)N1Cl` (stereo not given), the Potency entry was “inactive”.
For the compound `CC(=O)[C@]1(O)Cc2c(O)c3c(c(O)c2[C@@H](O[C@H]2C[C@H](N)[C@H](O)[C@H](C)O2)C1)C(=O)c1ccccc1C3=O`, the Potency result is “inactive”.
`CCN(CC)c1ccc(N=Nc2ccccc2)cc1`: the Potency result was “inactive”.
For the compound `O=[N+]([O-])c1ccc(CO)cc1`, the Potency entry is “inactive”.
Same read-out and setting: as for `NCc1cccc(C2CCN(C(=O)c3ccc(C#Cc4ccccc4F)o3)CC2)c1`, the figure is 54.9 µM (active).
On to `C=COCCCC`, for which the Potency entry is “inactive”.
On to `S=C1NC=NC2N=CNC12` (stereo not given), for which the Potency result was “inactive”.
Take `Cc1c(Cl)c(=O)oc2cc(O)ccc12`: the Potency entry was “inactive”.
As to `O=C(Nc1ccccc1)c1cc(Cl)ccc1O`, the Potency entry is “inactive”.
Consider `O=C(O)C[C@H](O)C[C@H](O)/C=C/c1c(C2CC2)nc2ccccc2c1-c1ccc(F)cc1`, for which the viability change, negative = cytotoxic is 2.51% [at 15.8 µM].
Consider `c1ccc(-c2nc3ccccc3[nH]2)cc1`, for which the Potency entry is “inactive”.
Take `CCNc1nc(NC(C)(C)C)nc(OC)n1`: the Potency entry is “inactive”.
In the case of `CCCC(C)C=O` (stereo not given), the Potency result was “inactive”.
Consider `CCCCCCCCCCCCS(=O)(=O)Cl`, for which the viability change, negative = cytotoxic is -17.5% [at 15.8 µM].
For `C/C=C/C(=O)OCC(C)C`, the Potency entry is “inactive”.
For the compound `Nc1cccnc1N`, the Potency entry is “inactive”.
As for `Clc1ccc2c(Cl)ccnc2c1`, the Potency result was “inactive”.
In the case of `C=CC(=O)O[C@H]1C[C@@H]2CC[C@@]1(C)C2(C)C`, the Potency result was “inactive”.
Take `Cc1c[nH]c(=O)[nH]c1=O`: the Potency result was “inactive”.
Take `Cc1ccc2sc3cccc(C)c3c2c1`: the Potency entry was “inactive”.
Take `CC(=O)CC(N)=O`: the Potency result is “inactive”.
On the same count and under the same terms, as for `CCC(=O)OC/C=C(\C)CCC=C(C)C`, the entry is “inactive”; as for `CC1(C)[C@H](C(=O)OCc2cccc(Oc3ccccc3)c2)[C@@H]1C=C(Cl)Cl`, “inactive”; as for `C=CCc1cc(S(=O)(=O)c2ccc(O)c(CC=C)c2)ccc1O`, “inactive”.
With `C/C(=C\c1ccc(C(=O)O)cc1)c1ccc2c(c1)C(C)(C)CCC2(C)C`, the Potency result was “inactive”.
The same measure, in the same setting: as for `Cc1cc(F)ccc1-c1cc(N2CC[C@@H](O)[C@H]2CO)ncc1N(C)C(=O)C(C)(C)c1cc(C(F)(F)F)cc(C(F)(F)F)c1`, the figure is 17.1 µM (active).
`CCCCCCCCCCCCCCCCC(C(=O)O)C(O)(CC(=O)O)C(=O)O` (stereo not given): the Potency is 21.3 µM (active).
`CCCOC(=O)c1ccc(O)cc1`: the Potency result was “inactive”.
On to `[Cl][Dy]([Cl])[Cl]`, for which the Potency entry was “inactive”.
With `CN(C[C@@H](CC[N+]12CCC(C3CCCCC3)(CC1)CC2)c1ccc(Cl)c(Cl)c1)C(=O)c1cc(C(F)(F)F)cc(C(F)(F)F)c1`, the Potency was 43.6 µM (active).
`Nc1cc([N+](=O)[O-])ccc1Cl`: the Potency result was “inactive”.
On the same count and under the same terms, as for `CC(CC(C)(C)C)CC(C)(C)CC(C)(C)C` (stereo not given), the entry is “inactive”; as for `CC1CCC(C(C)(C)O)CC1` (stereo not given), “inactive”.
Regarding `O=S(=O)(c1ccc(OCc2ccccc2)cc1)c1ccccc1O`, the Potency result was “inactive”.
For `CCCCNc1ccc(NCCCC)c2c1C(=O)c1ccccc1C2=O`, the viability change, negative = cytotoxic is -8.5% [at 15.8 µM].

The record behind these values is PubChem BioAssay (Tox21).
